Experimental findings from PubChem BioAssay are described below.

Each structure is given as a SMILES string. Active and inactive are the calls of the source.

The nature of experiment [1]: small molecules captured by biotinylated probe aFSTL3 – biochemical, small-molecule microarray, fluorescence 635/667, stem cell growth factor project, primary screen (AID 1064).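 Also: measures binding of the biotinylated anti-FSTL3 antibody to printed compounds.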 Particulars: higher = more signal.
Experiment [2] in a line: binders from COS7 lysate, DM2A8 probe, primary screen, torsin A project, cell lysate, small-molecule microarray, fluorescence 635/667 (AID 1065). As to conditions: higher = more signal, COS7 lysate expressing mutant human TOR1A.
Experiment [3] can be described thus: small molecules captured by biotinylated probe aFGF2 – biochemical, small-molecule microarray, fluorescence 635/667, stem cell growth factor project, primary screen (AID 1067).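 Also: measures binding of biotinylated aFGF2 protein to printed compounds on slides; z-score merges feature fluorescence and signal-to-noise across triplicate slides.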 As to conditions: higher = more signal.
Experiment [4] is described as follows: small molecules captured by biotinylated probe aFGF10 – biochemical, small-molecule microarray, fluorescence 635/667, stem cell growth factor project, primary screen (AID 1071).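 Also: score merges 667 nm spot intensity and signal to noise from triplicate slides.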 As to conditions: higher = more signal.
The target in experiment [5] is Neurogenic locus notch homolog protein 2 (Homo sapiens) (UniProt Q04721). Kind of experiment: small molecules binding Notch2 protein – biochemical, small-molecule microarray, 635 nm fluorescence, stem cell growth factors, primary screen (AID 1073). As to conditions: higher = more signal.
Neurogenic locus notch homolog protein 2 (Homo sapiens), sequence (Q04721 whole entry, looked up, canonical isoform): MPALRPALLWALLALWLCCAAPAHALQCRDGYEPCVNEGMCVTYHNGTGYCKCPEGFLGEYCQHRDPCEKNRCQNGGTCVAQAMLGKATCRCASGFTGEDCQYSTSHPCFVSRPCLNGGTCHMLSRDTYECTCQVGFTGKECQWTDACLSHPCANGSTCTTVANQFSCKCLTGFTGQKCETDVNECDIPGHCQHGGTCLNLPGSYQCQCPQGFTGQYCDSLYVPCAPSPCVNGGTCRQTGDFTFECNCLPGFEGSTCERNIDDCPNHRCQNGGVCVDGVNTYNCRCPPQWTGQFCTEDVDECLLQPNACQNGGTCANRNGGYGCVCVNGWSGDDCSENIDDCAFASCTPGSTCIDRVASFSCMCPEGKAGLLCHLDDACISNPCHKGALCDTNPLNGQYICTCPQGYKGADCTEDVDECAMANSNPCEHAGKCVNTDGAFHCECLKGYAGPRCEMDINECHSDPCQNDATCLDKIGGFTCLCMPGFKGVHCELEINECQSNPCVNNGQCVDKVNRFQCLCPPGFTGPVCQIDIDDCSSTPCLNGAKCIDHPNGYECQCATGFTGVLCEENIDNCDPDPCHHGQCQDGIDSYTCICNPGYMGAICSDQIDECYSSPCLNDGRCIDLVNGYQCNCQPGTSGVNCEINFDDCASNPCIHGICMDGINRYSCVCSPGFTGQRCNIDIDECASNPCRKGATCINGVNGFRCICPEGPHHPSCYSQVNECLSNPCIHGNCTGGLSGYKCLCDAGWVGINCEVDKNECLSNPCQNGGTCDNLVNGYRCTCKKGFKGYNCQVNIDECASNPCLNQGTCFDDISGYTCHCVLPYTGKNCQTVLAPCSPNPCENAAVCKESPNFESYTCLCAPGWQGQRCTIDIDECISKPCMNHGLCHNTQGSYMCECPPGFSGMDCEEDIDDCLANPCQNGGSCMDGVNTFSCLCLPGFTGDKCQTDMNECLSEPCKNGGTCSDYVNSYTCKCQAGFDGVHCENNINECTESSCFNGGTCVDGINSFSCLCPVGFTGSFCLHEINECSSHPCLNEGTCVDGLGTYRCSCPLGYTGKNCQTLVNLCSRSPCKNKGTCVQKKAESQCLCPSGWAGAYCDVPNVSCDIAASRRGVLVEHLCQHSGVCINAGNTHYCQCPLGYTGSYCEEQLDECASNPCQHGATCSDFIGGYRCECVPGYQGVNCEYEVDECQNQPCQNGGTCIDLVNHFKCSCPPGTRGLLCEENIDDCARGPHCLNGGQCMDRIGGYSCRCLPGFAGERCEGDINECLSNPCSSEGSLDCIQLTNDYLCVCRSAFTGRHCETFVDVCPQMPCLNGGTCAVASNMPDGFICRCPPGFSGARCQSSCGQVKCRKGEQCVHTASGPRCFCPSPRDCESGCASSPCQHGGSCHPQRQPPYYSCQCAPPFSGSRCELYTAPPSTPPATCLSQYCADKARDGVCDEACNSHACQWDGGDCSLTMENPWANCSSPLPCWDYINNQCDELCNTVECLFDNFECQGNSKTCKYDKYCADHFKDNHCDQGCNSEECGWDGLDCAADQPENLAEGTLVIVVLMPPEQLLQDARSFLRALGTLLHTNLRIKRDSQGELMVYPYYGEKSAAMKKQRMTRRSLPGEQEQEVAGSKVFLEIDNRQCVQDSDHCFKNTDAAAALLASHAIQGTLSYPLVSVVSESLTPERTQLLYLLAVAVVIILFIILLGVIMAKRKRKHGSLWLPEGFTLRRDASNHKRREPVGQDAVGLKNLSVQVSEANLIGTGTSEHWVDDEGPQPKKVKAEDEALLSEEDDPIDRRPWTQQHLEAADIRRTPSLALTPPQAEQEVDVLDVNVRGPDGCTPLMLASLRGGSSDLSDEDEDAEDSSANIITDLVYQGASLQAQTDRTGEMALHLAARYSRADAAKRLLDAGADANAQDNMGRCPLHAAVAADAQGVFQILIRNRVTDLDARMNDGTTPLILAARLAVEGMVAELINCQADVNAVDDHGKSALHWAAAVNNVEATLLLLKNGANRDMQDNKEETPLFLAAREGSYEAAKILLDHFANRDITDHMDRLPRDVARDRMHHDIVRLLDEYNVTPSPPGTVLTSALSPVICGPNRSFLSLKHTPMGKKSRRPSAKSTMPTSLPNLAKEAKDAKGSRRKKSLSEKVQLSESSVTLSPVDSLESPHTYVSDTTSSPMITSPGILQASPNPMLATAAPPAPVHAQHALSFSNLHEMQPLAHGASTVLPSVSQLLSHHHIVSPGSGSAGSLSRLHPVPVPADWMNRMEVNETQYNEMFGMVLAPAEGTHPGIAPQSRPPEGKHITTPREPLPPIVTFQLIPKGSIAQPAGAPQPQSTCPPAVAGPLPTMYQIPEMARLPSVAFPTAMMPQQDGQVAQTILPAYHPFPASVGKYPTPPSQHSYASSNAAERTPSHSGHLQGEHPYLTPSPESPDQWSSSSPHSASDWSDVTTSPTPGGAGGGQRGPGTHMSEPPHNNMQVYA
Experiment [6] has as its target Pro-neuregulin-1, membrane-bound isoform (Homo sapiens) (UniProt Q02297). The experiment can be described thus: small molecules binding neuregulin-1 protein – biochemical, small-molecule microarray, fluorescence 635/667, psychiatric disease protein project, primary screen (AID 1075).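 Also: score combines 667 nm spot fluorescence with signal to noise.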 As to conditions: NRG1 binding, 635 nm fluorescence, higher = more signal.
Experiment [7] deals with Neuregulin-1 EGF-like domain. The experiment can be described thus: small molecules binding NRG1 EGF domain – biochemical, small-molecule microarray, 635 nm fluorescence, primary screen (AID 1081).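 Also: binding of the protein to compounds printed on small-molecule microarray slides.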 Particulars: higher = more signal.
Experiment [8] is described as follows: FRG1 expression reporter modulators in myotubes – cell-based, C2C12 myotubes, firefly/Renilla luciferase, luminescence, FRG1 inhibition for FSHD, primary screen (AID 1084). As to conditions: FRG1 promoter luciferase, higher = more signal, called active from +8 up or from −8 down.
Experiment [9] can be described thus: small molecules captured by biotinylated probe aFST – biochemical, small-molecule microarray, fluorescence 635/667, stem cell growth factor project, primary screen (AID 1086).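 Also: score merges 667 nm fluorescence with signal-to-noise of each printed compound spot.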 As to conditions: higher = more signal.
Experiment [10] in a line: binders of probe aHhip on microarray, primary screen, stem cell growth factor project, biochemical, small-molecule microarray, fluorescence 635/667 (AID 1087).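 Also: score merges spot fluorescence at 667nm with spot signal to noise ratio.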 Particulars: higher = more signal.
The subject of experiment [11] is PRMT1 (protein arginine N-methyltransferase 1). Kind of experiment: small molecules binding arginine methyltransferase PRMT1 – biochemical, small-molecule microarray, 635 nm fluorescence, primary screen (AID 1088).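 Also: binding of Prmt1 protein to compounds spotted on small-molecule microarray slides.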 As to conditions: higher = more signal.
Experiment [12] in a line: growth effects on S. cerevisiae YJM789 – YJM789 clinical isolate, OD600, 24 h, basal, primary screen (AID 1089).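 Also: growth of clinical yeast isolate S. cerevisiae YJM 789 seeded 1000 cells per well; test concentration not given here.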 Particulars: higher = more signal, called active from +8 up or from −8 down.
Experiment [13] is described as follows: S. pombe growth modifiers, basal conditions – strain 972, OD600, 24 h, no modulator, primary screen (AID 1090).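 Also: basal condition with compound alone and no growth modifier present; test concentration not given here.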 Particulars: S. pombe 972 growth, higher = more signal, called active from +8 up or from −8 down.
Experiment [14] is described as follows: budding yeast growth modifiers under rapamycin – strain BY4716, OD600, 96 h, primary screen (AID 1091). Also: test concentration not given here. Particulars: S. cerevisiae BY4716 + rapamycin, higher = more signal, called active from +8 up or from −8 down.
The target in experiment [15] is Torsin-1A-interacting protein 2 (Homo sapiens) (UniProt Q8NFQ8). Kind of experiment: small molecules binding lysate-expressed LULL1 – cell lysate, human LULL1 lysate, 635/667 nm fluorescence, primary screen (AID 1092).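 Also: probe is lysate of COS7 cells overexpressing human LULL1; score merges per-feature 667 nm fluorescence with signal-to-noise.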 Particulars: small-molecule microarray, hLULL1 lysate binding, 635 nm fluorescence; higher = more signal.
Torsin-1A-interacting protein 2 (Homo sapiens), sequence (Q8NFQ8 whole entry, looked up): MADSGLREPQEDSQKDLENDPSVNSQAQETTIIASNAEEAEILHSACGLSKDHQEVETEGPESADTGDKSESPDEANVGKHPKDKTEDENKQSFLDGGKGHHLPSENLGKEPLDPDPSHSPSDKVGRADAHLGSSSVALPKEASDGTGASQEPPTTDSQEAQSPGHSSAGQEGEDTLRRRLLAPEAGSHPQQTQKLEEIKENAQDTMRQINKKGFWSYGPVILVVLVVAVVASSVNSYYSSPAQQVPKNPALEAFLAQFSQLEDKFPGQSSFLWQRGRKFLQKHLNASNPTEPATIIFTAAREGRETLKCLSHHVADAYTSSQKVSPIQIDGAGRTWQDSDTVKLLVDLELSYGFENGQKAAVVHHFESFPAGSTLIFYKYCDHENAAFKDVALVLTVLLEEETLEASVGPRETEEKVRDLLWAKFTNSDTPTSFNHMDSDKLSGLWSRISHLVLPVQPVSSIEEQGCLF
Experiment [16] can be described thus: optical density change of DRC41 E. coli – strain DRC41, OD650, 24 h, E. coli filamentation project, primary screen (AID 1093).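 Also: MC1000 strain lacking acrAB efflux and sulA so SOS filamentation is blocked; test concentration not given here.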 As to conditions: E. coli DRC41 growth, higher = more signal, called active from +8 up or from −8 down.
Experiment [17] is described as follows: probe aLefty2 binding to arrayed compounds – biochemical, biotinylated probe, 635/667 nm fluorescence, primary screen (AID 1094).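 Also: score merges spot fluorescence near 667 nm with spot signal-to-noise ratio.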 Particulars: small-molecule microarray, higher = more signal.
Experiment [18] relates to Noggin (protein binding on small-molecule microarray). Kind of experiment: small molecules binding Noggin protein – biochemical, 635/667 nm fluorescence, primary screen (AID 1095).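 Also: score merges 667 nm feature fluorescence with signal to noise over triplicate slides.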 Particulars: 635 nm fluorescence, higher = more signal.
Experiment [19] concerns the target Neurogenic locus notch homolog protein 3 (Homo sapiens) (UniProt Q9UM47). Kind of experiment: small molecules binding NOTCH3 protein – biochemical, 635/667 nm fluorescence, primary screen (AID 1096). Particulars: small-molecule microarray, 635 nm fluorescence, higher = more signal.
A short description of experiment [20]: probe aEGFR binding to arrayed compounds – biochemical, biotinylated probe, 635/667 nm fluorescence, primary screen (AID 1097).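 Also: probe is a biotinylated anti-EGFR antibody binding compounds printed on slides; score combines fluorescence near 667 nm and signal to noise of each spot.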 As to conditions: small-molecule microarray, higher = more signal.

Pro-neuregulin-1, membrane-bound isoform (Homo sapiens), sequence (Q02297 whole entry, looked up, the tested form may be a part, canonical isoform): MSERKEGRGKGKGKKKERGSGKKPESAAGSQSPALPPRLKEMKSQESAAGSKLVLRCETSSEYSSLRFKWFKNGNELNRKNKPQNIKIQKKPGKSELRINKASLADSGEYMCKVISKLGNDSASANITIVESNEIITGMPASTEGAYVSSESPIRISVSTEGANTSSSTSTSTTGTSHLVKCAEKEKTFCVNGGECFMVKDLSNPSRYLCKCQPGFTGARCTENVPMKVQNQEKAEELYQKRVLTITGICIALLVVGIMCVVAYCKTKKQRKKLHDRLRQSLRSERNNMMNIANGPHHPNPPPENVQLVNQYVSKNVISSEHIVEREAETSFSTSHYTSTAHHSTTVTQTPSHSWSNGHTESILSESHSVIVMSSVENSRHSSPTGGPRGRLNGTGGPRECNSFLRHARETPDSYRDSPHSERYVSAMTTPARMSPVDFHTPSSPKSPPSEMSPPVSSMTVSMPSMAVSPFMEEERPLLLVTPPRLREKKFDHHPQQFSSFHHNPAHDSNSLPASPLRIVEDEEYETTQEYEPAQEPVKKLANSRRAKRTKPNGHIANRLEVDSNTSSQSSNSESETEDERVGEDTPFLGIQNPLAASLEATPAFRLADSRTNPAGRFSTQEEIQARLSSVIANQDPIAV

`COc1ccc(O[C@H]2C=C[C@@H](C#Cc3ccccc3)O[C@@H]2CO)cc1`: the composite z-score in experiment [1] was -0.213; in experiment [2], 0.0018; in experiment [3], -0.0206; in experiment [4], 0.457; in [5], 0.339; in experiment [6] it was 0.658. In addition, the composite z-score in [7] is 0.644; in [9] it was 0.137; in [10], -0.236; in [11], 0.718; in [15], 1.88; in [17] it was -0.248. The composite z-score in experiment [18] was 1.15; in [19], 0.402; in experiment [20], -0.125. The z-score is -1.37 (inactive) in [8]; -0.315 (inactive) in experiment [12]; -20.4 (active) in [13]; -0.731 (inactive) in experiment [14]; 1.3 (inactive) in [16].

As to `CCN1C(=O)[C@H]2[C@H]3[C@H](O)[C@H](O)CC(=NOCC=C(C)CCC=C(C)C)[C@@H]3CC[C@H]2C1=O`, the composite z-score in experiment [1] was -0.524; in experiment [2], 1.36; in experiment [3], -0.146; in experiment [4] it was 0.483; in experiment [5], 0.2; in [6], -0.0702. The composite z-score in experiment [7] was 0.91; in [9], 0.774; in experiment [10] it was -0.0994; in experiment [11] it was 1.4; in experiment [15], 0.915; in experiment [17], -0.0973. The results for the composite z-score in [18], in [19] and in experiment [20] were 0.962, 1.08 and 0.095, respectively. The z-score was 0.256 (inactive) in experiment [8]; -0.56 (inactive) in experiment [12]; -1.86 (inactive) in experiment [13]; -1.3 (inactive) in experiment [14]; 0.756 (inactive) in experiment [16].

On to `CC(C)=NOC[C@@H](O)[C@H]1O[C@@H]2OC(C)(C)O[C@@H]2[C@H]1O`, for which the composite z-score in [1] was -0.732; in experiment [2], 0.97; in experiment [3] it was 0.197; in [4] it was 0.502; in [5], 1.09; in experiment [6], 0.233. Moreover, the composite z-score is 0.457 in experiment [7]; 0.548 in experiment [9]; -0.191 in [10]; 0.956 in experiment [11]; 0.178 in [15]; 0.19 in experiment [17]. Besides, the figures for the composite z-score in experiment [18], in experiment [19] and in experiment [20] were 0.625, 0.498 and 0.0727, respectively. Further, the z-score in experiment [8] was -0.476 (inactive); in experiment [12], 0.51 (inactive); in experiment [13], 0.0819 (inactive); in experiment [14], 0.243 (inactive); in [16], 0.132 (inactive).

`Cc1ccc(S(=O)(=O)N[C@@H]2COC(=O)CC=C[C@@H](C)[C@H](NS(=O)(=O)c3ccc(C)cc3)COC(=O)[C@H](C)NC(=O)CC=C[C@H]2C)cc1`: the composite z-score in [1] was 0.166; in experiment [2] it was 0.264; in experiment [3], -0.11; in experiment [4] it was -0.0539; in [5], -1.12; in [6], -0.921. Moreover, the composite z-score in experiment [7] is -0.744; in experiment [9], -0.18; in [10], -0.216; in experiment [11], -0.287; in [15] it was -0.865; in experiment [17] it was -0.291. The composite z-score is 0.354 in experiment [18], -0.632 in [19] and -0.16 in experiment [20]. The z-score in experiment [8] was -0.138 (inactive); in experiment [12], -0.0073 (inactive); in experiment [13] it was 0.13 (inactive); in experiment [14] it was 0.147 (inactive); in [16], 0.715 (inactive).

As for `CC(C)[C@@H](OCc1ccccc1)[C@H](C)C=NOC[C@@H](O)[C@H]1O[C@@H]2OC(C)(C)O[C@@H]2[C@H]1O`, the composite z-score is -0.365 in [1]; 0.116 in experiment [2]; -0.198 in [3]; 0.492 in experiment [4]; 0.25 in [5]; 0.125 in [6]. For the same compound, the composite z-score in experiment [7] was 0.361; in experiment [9] it was 0.307; in experiment [10], -0.0645; in experiment [11], 0.763; in experiment [15], 0.758; in experiment [17], -0.132. For the same compound, the values for the composite z-score in experiment [18], in experiment [19] and in [20] were 1.07, 0.676 and -0.0828, respectively. Besides, the z-score was 0.417 (inactive) in experiment [8]; 0.87 (inactive) in experiment [12]; 1.05 (inactive) in [13]; 0.821 (inactive) in experiment [14]; 0.517 (inactive) in [16].
